Experimental data published in PubChem BioAssay (NCATS).
Results filed as inconclusive are left out. Where a call stands in place of a potency, no number is given. Activity calls are given as the source filed them. Calls come from the whole dose curve; as a rule, active = well fitted curve in the direction sought with a large enough effect; inconclusive = small, poorly fitted or top-dose-only effect, or another doubt; inactive = no such curve, though single readings can be large; an effect the other way counts as inactive or inconclusive. Non-standard residues stand in square brackets, D forms with d. Residues, ends and D or L forms follow the SMILES beside them. *: point of attachment. Sta = CC(C)C[C@H](N)[C@@H](O)CC(=O)O; Isovaleryl = CC(C)CC(=O)*

Assays:
[1] = Quantitative High-Throughput drug screen in 47 multiple myeloma cell lines against the NCATS MIPE library collection: FR4_PLB cell viability assay (AID 1918924; note: nearly all actives have a fitted effect of over 35% in size)
Summary of the method: (§1)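 Viability readout: CellTiter-Glo luminescence following 5 min room-temperature incubation with reagent. Prior exposure: 48 h, 37C, humidified 5% CO2, 500 cells per well.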

[2] = Quantitative High-Throughput drug screen in 47 multiple myeloma cell lines against the NCATS MIPE library collection: Delta47_JCRB cell viability assay (AID 1918925; note: nearly all actives have a fitted effect of over 45% in size)
Summary of the method: as §1

[3] = Quantitative High-Throughput drug screen in 47 multiple myeloma cell lines against the NCATS MIPE library collection: ARP1_JJKsccF8 cell viability assay (AID 1918928; note: nearly all actives have a fitted effect of over 40% in size)
Summary of the method: (§2)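 Here, 48 h treatment with MIPE 4.0 agents at 37 °C preceded an ATP luminescence read. Plating density was 500 cells per well.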

[4] = Quantitative High-Throughput drug screen in 47 multiple myeloma cell lines against the NCATS MIPE library collection: INA6_PLB cell viability assay (AID 1918965; note: nearly all actives have a fitted effect of over 55% in size)
Summary of the method: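 Approved and investigational drugs from MIPE 4.0 were added by pin tool to 500 cells per well. After 48 hours at 37C, ATP-based CellTiter-Glo luminescence indicated remaining viability.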

[5] = Quantitative High-Throughput drug screen in 47 multiple myeloma cell lines against the NCATS MIPE library collection: JJN3_DSMZ cell viability assay (AID 1918966; note: nearly all actives have a fitted effect of over 50% in size)
Summary of the method: as §1

[6] = Quantitative High-Throughput drug screen in 47 multiple myeloma cell lines against the NCATS MIPE library collection: AMO1_DSMZ cell viability assay (AID 1918927; note: nearly all actives have a fitted effect of over 30% in size)
Summary of the method: as §1

[7] = Quantitative High-Throughput drug screen in 47 multiple myeloma cell lines against the NCATS MIPE library collection: Karpas620_DSMZ cell viability assay (AID 1918959); note: nearly all actives have a fitted effect of over 30% in size
Summary of the method: as §1

[8] = Quantitative High-Throughput drug screen in 47 multiple myeloma cell lines against the NCATS MIPE library collection: KMM1_JCRB cell viability assay (AID 1918960); note: nearly all actives have a fitted effect of over 30% in size
Summary of the method: as §2

[9] = Quantitative High-Throughput drug screen in 47 multiple myeloma cell lines against the NCATS MIPE library collection: Karpas25_ECACC cell viability assay (AID 1918968; note: nearly all actives have a fitted effect of over 35% in size)
Summary of the method: as §1

[10] = Quantitative High-Throughput drug screen in 47 multiple myeloma cell lines against the NCATS MIPE library collection: KMS27_JCRB cell viability assay (AID 1918970); note: nearly all actives have a fitted effect of over 30% in size
Summary of the method: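 KMS27_JCRB myeloma cells, 500 per well, exposed 48 h at 37 C, 5% CO2 to MIPE 4.0 compounds. Viability from ATP by CellTiter-Glo luminescence, normalized to DMSO (100%) and medium-only (0%) wells.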

[11] = Quantitative High-Throughput drug screen in 47 multiple myeloma cell lines against the NCATS MIPE library collection: EJM_DSMZ cell viability assay (AID 1918926; note: nearly all actives have a fitted effect of over 30% in size)
Summary of the method: as §1

[12] = Quantitative High-Throughput drug screen in 47 multiple myeloma cell lines against the NCATS MIPE library collection: ARD_JJKsccE7 cell viability assay (AID 1918929)
Summary of the method: as §1

[13] = Quantitative High-Throughput drug screen in 47 multiple myeloma cell lines against the NCATS MIPE library collection: JIM3_ECACC cell viability assay (AID 1918963; note: nearly all actives have a fitted effect of over 35% in size)
Summary of the method: as §1

[14] = Quantitative High-Throughput drug screen in 47 multiple myeloma cell lines against the NCATS MIPE library collection: H1112_PLB cell viability assay (AID 1918967; note: nearly all actives have a fitted effect of over 30% in size)
Summary of the method: as §1

[15] = Quantitative High-Throughput drug screen in 47 multiple myeloma cell lines against the NCATS MIPE library collection: KHM11_PLB cell viability assay (AID 1918962); note: nearly all actives have a fitted effect of over 35% in size
Summary of the method: as §1

[16] = Quantitative High-Throughput drug screen in 47 multiple myeloma cell lines against the NCATS MIPE library collection: JIM1_ECACC cell viability assay (AID 1918964)
Summary of the method: as §1
Potency is the fitted concentration of half-maximal effect.

| Compound | Potency [1] | Potency [2] | Potency [3] | Potency [4] | Potency [5] | Potency [6] | Potency [7] | Potency [8] | Potency [9] | Potency [10] | Potency [11] | Potency [12] | Potency [13] | Potency [14] | Potency [15] | Potency [16] |
| --- | --- | --- | --- | --- | --- | --- | --- | --- | --- | --- | --- | --- | --- | --- | --- | --- |
| Cc1ccc(C)c(OCCCC(C)(C)C(=O)O)c1 | inactive | 16.6 µM (active) | inactive | 20.9 µM (active) | inactive | – | – | – | – | – | – | – | – | – | – | – |
| O=c1cc(N2CCOCC2)oc2c(-c3ccccc3)cccc12 | 16.6 µM (active) | 1.48 µM (active) | – | – | 16.6 µM (active) | inactive | inactive | inactive | 7.43 µM (active) | inactive | – | – | – | – | – | – |
| CCOC(=O)C1=C[C@@H](OC(CC)CC)[C@H](NC(C)=O)[C@@H](N)C1 | inactive | inactive | inactive | inactive | – | inactive | inactive | – | inactive | – | inactive | inactive | inactive | inactive | – | – |
| O=P(O)(O)C(O)(Cn1ccnc1)P(=O)(O)O | inactive | inactive | – | – | – | – | inactive | inactive | – | inactive | inactive | – | inactive | inactive | inactive | – |
| C[C@H](Cc1ccc(O)c(O)c1)[C@@H](C)Cc1ccc(O)c(O)c1 | 2.09 µM (active) | 16.6 µM (active) | – | 9.35 µM (active) | 14.8 µM (active) | 7.43 µM (active) | 5.26 µM (active) | – | 14.8 µM (active) | 9.35 µM (active) | – | – | – | – | – | inactive |
| O=Nc1c(-c2c(O)[nH]c3cc(Br)ccc23)[nH]c2ccccc12 | inactive | 5.9 µM (active) | – | 0.526 µM (active) | 18.7 µM (active) | 1.05 µM (active) | 8.33 µM (active) | 5.26 µM (active) | 5.26 µM (active) | – | 14.8 µM (active) | – | 5.26 µM (active) | 10.5 µM (active) | 4.69 µM (active) | 1.32 µM (active) |
| Cc1cccc(CN2CCN(C(c3ccccc3)c3ccc(Cl)cc3)CC2)c1 (stereo not drawn) | inactive | 8.33 µM (active) | – | 16.6 µM (active) | 23.5 µM (active) | – | – | – | 23.5 µM (active) | – | 18.7 µM (active) | – | – | 23.5 µM (active) | – | inactive |
| Oc1ccc2ccccc2c1SSc1c(O)ccc2ccccc12 | 20.9 µM (active) | 16.6 µM (active) | – | 5.9 µM (active) | 7.43 µM (active) | 20.9 µM (active) | 10.5 µM (active) | 23.5 µM (active) | 8.33 µM (active) | 18.7 µM (active) | – | 16.6 µM (active) | 18.7 µM (active) | 11.8 µM (active) | 20.9 µM (active) | 14.8 µM (active) |
| O=C1CCc2ccc(OCCCCN3CCN(c4cccc(Cl)c4Cl)CC3)cc2N1 | inactive | 23.5 µM (active) | – | – | 18.7 µM (active) | inactive | – | – | 16.6 µM (active) | – | inactive | – | 14.8 µM (active) | – | – | inactive |
| CN(C)CCc1c[nH]c2ccc(Cn3cncn3)cc12 | inactive | inactive | – | 1.66 µM (active) | – | – | – | – | inactive | – | inactive | – | inactive | inactive | – | – |
| Cc1cccc(C#Cc2ccccc2)n1 | inactive | inactive | – | 13.2 µM (active) | – | inactive | inactive | inactive | inactive | inactive | inactive | – | inactive | inactive | – | – |
| CCN(CC)CCOc1ccc(Nc2ncc3cc(-c4c(Cl)cccc4Cl)c(=O)n(C)c3n2)cc1 | 0.935 µM (active) | 1.32 µM (active) | – | – | – | 0.166 µM (active) | 2.09 µM (active) | 0.0332 µM (active) | 0.0209 µM (active) | 0.132 µM (active) | 2.09 µM (active) | – | 0.118 µM (active) | 5.9 µM (active) | 1.32 µM (active) | 0.0833 µM (active) |
| CCOc1cc(CC(=O)N[C@@H](CC(C)C)c2ccccc2N2CCCCC2)ccc1C(=O)O | inactive | – | – | inactive | – | – | – | – | inactive | – | inactive | inactive | inactive | inactive | – | – |
| Nc1nc(OCc2ccccc2)c2[nH]cnc2n1 | inactive | – | 20.9 µM (active) | 18.7 µM (active) | – | – | inactive | – | 16.6 µM (active) | 14.8 µM (active) | inactive | – | 13.2 µM (active) | inactive | inactive | – |
| CCCCN(CCCC)CCC(O)c1cc2c(Cl)cc(Cl)cc2c2cc(C(F)(F)F)ccc12 (stereo not drawn) | 20.9 µM (active) | – | inactive | 18.7 µM (active) | – | – | inactive | – | 14.8 µM (active) | – | 0.264 µM (active) | inactive | – | – | – | – |
| CC1(C)CCC(C)(C)c2cc(NC(=O)c3ccc(C(=O)O)cc3)ccc21 | inactive | 16.6 µM (active) | – | 18.7 µM (active) | – | – | – | – | 20.9 µM (active) | – | – | – | – | 10.5 µM (active) | – | inactive |
| CC(C)CC(=O)N[C@H](C(=O)N[C@H](C(=O)N[C@@H](CC(C)C)[C@@H](O)CC(=O)N[C@@H](C)C(=O)N[C@@H](CC(C)C)[C@@H](O)CC(=O)O)C(C)C)C(C)C (Isovaleryl-VV[Sta]A[Sta]-OH) | inactive | – | inactive | – | inactive | – | inactive | inactive | – | – | inactive | – | inactive | – | inactive | inactive |
| CN(C)C(=O)COC(=O)Cc1ccc(OC(=O)c2ccc(N=C(N)N)cc2)cc1 | inactive | – | inactive | 1.48 µM (active) | – | – | 7.43 µM (active) | – | – | – | – | – | – | 14.8 µM (active) | 0.662 µM (active) | – |
| CCC[C@@H]1C[C@@H](C(=O)N[C@@H]([C@H]2O[C@H](SC)[C@H](O)[C@@H](O)[C@H]2O)[C@@H](C)O)N(C)C1 | inactive | – | inactive | – | – | inactive | – | inactive | inactive | – | 3.32 µM (active) | inactive | inactive | inactive | inactive | – |
| Oc1ccc(OCc2ccccc2)cc1 | inactive | – | – | – | – | inactive | inactive | – | inactive | inactive | inactive | inactive | inactive | inactive | – | inactive |
| Cc1cccc(-c2[nH]ncc2-c2ccc3ncccc3n2)n1 | 0.118 µM (active) | – | inactive | – | – | inactive | inactive | – | – | – | inactive | – | inactive | inactive | – | – |
| Nc1ncn([C@H]2C[C@H](O)[C@@H](CO)O2)c(=O)n1 | inactive | – | – | 0.0235 µM (active) | – | – | 0.132 µM (active) | 0.296 µM (active) | 4.69 µM (active) | inactive | inactive | 0.418 µM (active) | – | – | inactive | – |
| CN1CCC(=C2c3ccccc3CCc3sccc32)CC1 | inactive | – | – | 16.6 µM (active) | – | – | – | – | – | – | inactive | – | – | inactive | – | – |
| CC(C)(S)[C@@H](N)C(=O)O | inactive | – | inactive | – | inactive | inactive | inactive | – | – | – | inactive | inactive | inactive | inactive | – | inactive |
| O=C(NCCO[N+](=O)[O-])c1cccnc1 | inactive | – | inactive | – | inactive | – | inactive | inactive | – | – | inactive | inactive | inactive | inactive | – | inactive |
| CCOC(=O)C1=C(O)C(=O)N(Cc2ccccc2)C1 | inactive | – | – | inactive | 9.35 µM (active) | inactive | inactive | inactive | – | – | inactive | – | inactive | inactive | – | – |
| COC(=O)C1=C(C)NC(C)=C(C(=O)OCCCN2CCC(c3ccccc3)(c3ccccc3)CC2)C1c1cccc([N+](=O)[O-])c1 (stereo not drawn) | inactive | – | – | – | – | inactive | inactive | – | – | – | inactive | – | inactive | inactive | inactive | – |
| C[C@]12CCC(=O)C=C1CC[C@@H]1[C@H]2[C@@H](O)C[C@@]2(C)[C@H]1CC[C@]2(O)C(=O)CO | inactive | – | – | – | – | inactive | inactive | – | 5.9 µM (active) | – | inactive | – | inactive | – | – | inactive |
